Values joined by “and” are separate entries in the source; they are usually repeats but may differ in a detail not shown here. Equal entries are not always repeated. Among all 340,000 compounds or so, about 6,900 (2%) were called active. Cut-off read from the data, not from the text of the source: active = inhibition above about 30%; inactive = below that, where a call was filed. Shown is part of a subset that was picked to be rich in actives. A structure can be active in one record and inactive in another.

As a reminder, the inhibition is the relative decrease from the control value, in per cent.

In this test the target is D(2) dopamine receptor (Homo sapiens) (UniProt P14416). Briefly: HTS Assay for Allosteric Antagonists of the Human D2 Dopamine Receptor: Primary Screen for Antagonists. Note: 0% is about no effect. As to conditions: HEK293 TREx D2 cells, calcium flux, dopamine EC80; at 10 µM; stronger effect = higher value. The procedure, abridged: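 Inhibition of EC80 dopamine-driven calcium flux, recorded kinetically, defines activity here; cells are a tetracycline-induced HEK293 T-REx line expressing force-coupled D2.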
Chain of D(2) dopamine receptor (Homo sapiens) (P14416 whole entry, looked up): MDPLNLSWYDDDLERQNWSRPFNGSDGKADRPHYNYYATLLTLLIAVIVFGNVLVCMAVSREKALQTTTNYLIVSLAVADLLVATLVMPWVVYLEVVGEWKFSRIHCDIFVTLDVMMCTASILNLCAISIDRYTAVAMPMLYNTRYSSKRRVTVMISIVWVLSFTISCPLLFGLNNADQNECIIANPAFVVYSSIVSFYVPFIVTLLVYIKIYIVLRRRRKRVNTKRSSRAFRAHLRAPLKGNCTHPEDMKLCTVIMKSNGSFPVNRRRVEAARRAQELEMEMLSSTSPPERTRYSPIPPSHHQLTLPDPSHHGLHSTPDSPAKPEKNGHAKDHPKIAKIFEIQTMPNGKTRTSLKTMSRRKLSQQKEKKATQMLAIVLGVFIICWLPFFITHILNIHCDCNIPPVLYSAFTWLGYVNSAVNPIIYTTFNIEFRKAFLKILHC
(Calcium assays in cells follow changes in intracellular calcium, usually with a dye or a luminescent sensor.)
For `Cc1ccc(S(=O)(=O)N2CCN(C(=O)CSc3cc(C)ccc3C)CC2)c(C)c1`, the inhibition was 12.2% (inactive).

For `CC(=O)C1=C(C)NC2=C(C(=O)CC(C)(C)C2)C1C` (stereo not given), the inhibition is 34% (active). The figure for `CC(C)CNC(=O)c1cc(-c2ccc(Br)cc2)on1` is -7.31% (inactive); for `Cc1cccc(N2CCN(C(=O)c3cccc(N4C(=O)C5C6C=CC(C6)C5C4=O)c3)CC2)c1C` (stereo not given) it is -3.04% (inactive); for `CN(C)C(=O)c1nc2ccc(Cl)cn2c1CN1CCN(c2ncccn2)CC1` it is -10.8% (inactive). The figure for `COCCN1C(=O)c2oc3c(C)cc(C)cc3c(=O)c2C1c1cccc(O)c1` (stereo not given) is 8.13% (inactive).

On to `O=C(NC1CCCCC1)N1CCc2[nH]c3ccccc3c2C1`, for which the inhibition is -14.3% (inactive). The figure for `O=C(COC(=O)c1cc(S(=O)(=O)N2CCOCC2)ccc1Cl)NCCc1ccccc1` is -3.61% (inactive); for `Cc1ccc(NC(=O)CN(C)C(=O)c2cccc(S(=O)(=O)N3CCCC3)c2)cc1` it is -2.36% (inactive).

In the case of `CC(C)c1ccc(OCC(O)CN2CCN(c3ccccn3)CC2)cc1` (stereo not given), the inhibition is 74.5% (active). Turning to `c1ccc(-c2ccccc2OCCN2CCCCC2)cc1`, the inhibition is 26.6% (inactive). The figure for `COc1ccc(C(=O)OCC(=O)NCCCc2ccccc2)cc1OC` is 7.85% (inactive). The figure for `CCCS(=O)(=O)N1CCCC(C(=O)N2CCN(c3ccccc3)CC2)C1` (stereo not given) is 6.48% (inactive); for `c1ccc(-c2cc3c(NCC4COc5ccccc5O4)ncnc3s2)cc1` (stereo not given) it is 31.8% (active); for `COc1ccccc1-c1sc2ccccc2c1-c1ccc(Br)nc1` it is 7.5% (inactive).

Regarding `COC(=O)c1ccc(C)c(NC(=O)C2CC(=O)N(C3CCCC(C)C3C)C2)c1` (stereo not given), the inhibition was 25.8% (inactive). For the compound `Cc1sc2nc(CSCC(=O)NC3CCCCC3)[nH]c(=O)c2c1C`, the inhibition is 7.49% (inactive).

On to `O=C(NC1CCCCCC1)C1CCN(C(=O)c2ccc(Cl)cc2)CC1`, for which the inhibition was -21.8% (inactive). The figure for `COC(=O)CNc1nc(Cl)nc(N2CCC(C)CC2)n1` is 35.9% (active); for `COc1ccc(CN2CCNC(=O)C2CC(=O)NCc2cn[nH]c2-c2ccccc2)c(F)c1` (stereo not given) it is -65.2% (inactive). As for `C/C(=N\NC(=S)NCc1ccccc1)C1CCCCC1`, the inhibition was -10.6% (inactive). As for `CC(=O)c1c(C)[nH]c(C(=O)COc2ccc3c(C)cc(=O)oc3c2)c1C`, the inhibition is 1.65% (inactive).

For `O=C(CCN1CCN(c2ccccc2)CC1)NNC(=S)Nc1ccccc1`, the inhibition is 61.2% (active). As to `CC(=O)Nc1ccc(S(=O)(=O)N2CCn3cccc3C2C)cc1` (stereo not given), the inhibition is 2.61% (inactive).

For the compound `COc1ccc(OCCCC(=O)Nc2cccc(S(=O)(=O)N3CCCCCC3)c2)cc1`, the inhibition was -0.774% (inactive).

As to `CC(C)(c1ccccc1)c1ccc(OCCN2CCCC2)cc1`, the inhibition is 0.0464% (inactive). The figure for `Cc1ccc(S(=O)(=O)N(CC(O)CN2CCCCC2)c2cccc([N+](=O)[O-])c2)cc1` (stereo not given) is 35.8% (active); for `C/C(N)=C(/C#N)C(=O)COC(=O)CNS(=O)(=O)c1ccc(C)cc1` it is 12.5% (inactive).

`CN1CCN(c2ccc([N+](=O)[O-])c(Sc3nc4ccccc4[nH]3)c2)CC1`: the inhibition is 88.9% (active).

`CCOC(=O)C1CCN(C(=O)c2cccc(S(=O)(=O)N(CC)c3ccccc3)c2)CC1`: the inhibition is 14.5% (inactive). In the case of `O=C(CCN1CCN(C/C=C/c2ccccc2)CC1)Nc1ccccc1Cl`, the inhibition was 31.9% (active). The figure for `CN(C)CCN(C(=O)CN1C(=O)c2ccccc2C1=O)c1nc2cc3c(cc2s1)OCCO3` is 12.4% (inactive); for `COc1ccc(S(=O)(=O)N2CCOCC2)cc1NC(=O)CC1CC2CCC1C2` (stereo not given) it is -10.8% (inactive); for `O=C(CCNS(=O)(=O)c1ccccc1)NCCSc1ccc(Br)cc1` it is 45.1% (active). The figure for `O=S(=O)(NCCS(=O)(=O)N1CCN(c2ccccc2)CC1)c1ccc(F)cc1` is -7.02% (inactive).

As to `C=CCN1C(=O)C(O)(CC(=O)c2ccccn2)c2ccccc21` (stereo not given), the inhibition is 3.67% (inactive). The figure for `CN(C)C(=O)c1ccc(NC(=O)COC(=O)c2cc3c(s2)CCCCC3)cc1` is -7.26% (inactive). The figure for `NS(=O)(=O)c1ccc(NC(=O)COC(=O)CCc2c[nH]c3ccccc23)cc1` is 2.49% (inactive); for `COc1cc(C)c(C)cc1S(=O)(=O)N1CCCc2ccccc21` it is -2.59% (inactive); for `O=[N+]([O-])c1cc(S(=O)(=O)NCCc2ccccn2)ccc1Cl` it is 9.65% (inactive).

On to `NC(=O)c1nsc(C(=O)N(CCCN2CCOCC2)C(C(=O)NC2CCCCC2)c2ccc(Cl)cc2)c1N` (stereo not given), for which the inhibition was 30.5% (active).

In the case of `Cc1cc(C)cc(C(=O)NCC(=O)OCC(=O)N2CCCCC2)c1`, the inhibition was 1.51% (inactive). The figure for `Cc1ccccc1-c1cc(C(=O)NCC2CC2)n(CC2CC(c3cccnc3)=NO2)n1` (stereo not given) is 2.25% (inactive). The figure for `Cc1ccc(-c2c[n+](CC(=O)Nc3ccccc3)c3n2CCC3)cc1` is 7.8% (inactive). The figure for `CC(=O)Nc1ccc(NC(=O)C(C)OC(=O)C2CC(=O)N(CCc3ccccc3)C2)cc1` (stereo not given) is -0.386% (inactive); for `CCOc1ccccc1/C=c1\sc2nc(-c3ccco3)nn2c1=O` it is 33.5% (active).

As for `CCN(CC)S(=O)(=O)c1ccc(CNC(=O)CN2C(=O)NC3(CCc4ccccc43)C2=O)cc1` (stereo not given), the inhibition was -6.28% (inactive). As for `CCc1nn(CC(=O)N2CCN(CC)CC2)c(=O)c2cccn12`, the inhibition is 1.45% (inactive).

On to `CC(NC(=O)c1ccc(S(=O)(=O)Nc2ccccc2)cc1)c1ccc(S(N)(=O)=O)cc1` (stereo not given), for which the inhibition was 11.4% (inactive). The figure for `Cc1nnc(NC(=O)CSc2nc(C3CCCCC3)nc3ccccc23)s1` is 35.4% (active). The figure for `CCOCCCNCc1ccc(OCc2ccc(F)cc2)c(OC)c1` is 2.04% (inactive). For the compound `COc1ccccc1CNC(=O)COC(=O)CNS(=O)(=O)c1ccc(NC(C)=O)cc1`, the inhibition is 4.15% (inactive). Consider `O=C(c1ccco1)N1CCN(C(=S)Nc2cc(F)cc(F)c2)CC1`, for which the inhibition was -1.02% (inactive). The figure for `COC(=O)[C@H]1[C@H]2C[C@H]3c4[nH]c5ccccc5c4CCN3C[C@@H]2CC[C@@H]1O` is -5.26% (inactive) and 43.4% (active). The figure for `Cc1ccc(NC(=O)Cn2c(C)csc2=O)cc1` is -14.9% (inactive); for `Nn1c(SCC(=O)Nc2nccs2)nnc1-c1ccco1` it is 3.93% (inactive). `CC(C#N)(NC(=O)CN1CCN(S(=O)(=O)c2cc(C(F)(F)F)ccc2Cl)CC1)C1CC1` (stereo not given): the inhibition was 12.9% (inactive).

As for `Cc1ccc(C)c(S(=O)(=O)Nc2cccc(-n3cnnn3)c2)c1`, the inhibition is 4.04% (inactive). For the compound `COc1ccc(S(=O)(=O)N2CCOCC2)cc1NC(=O)CSc1cc(C)ccc1C`, the inhibition was -16% (inactive). The figure for `c1ccc(COc2nsnc2N2CCOCC2)cc1` is -11.6% (inactive); for `COC(=O)[C@]1(S(=O)(=O)c2ccccc2)C[C@@H]2ON=C(c3ccc(OC)cc3)[C@@H]2C1` it is -8.41% (inactive). The figure for `Cc1ccc(OCC(O)CN2CCN(CC(O)COc3ccc(C)cc3Cl)CC2)c(Cl)c1` (stereo not given) is 78.4% (active); for `O=C(CSc1nnc(COc2ccc(Cl)cc2)n1Cc1ccco1)N1CCNC1=O` it is 0.458% (inactive). For `Cc1cccc2c1N(CC(=O)OC(C)C)C(=O)C2=O`, the inhibition is 0.945% (inactive). The figure for `Cc1ccc(NC(=S)N(CCN2CCCCC2)Cc2ccco2)cc1C` is 50.8% (active); for `Cc1nn(Cc2ccccc2)c(C)c1CNC(=O)c1ccc(F)c(S(=O)(=O)N2CCOCC2)c1` it is 5.64% (inactive); for `COc1ccc(Cl)cc1NC(=O)CN(C)CC(=O)Nc1ccc2c(c1)OCO2` it is -18.1% (inactive). The figure for `COc1ccc(C)cc1NC(=O)c1cc(-c2ccccc2)nc2c1cnn2C(C)C` is 5.18% (inactive); for `COc1ccc(CCNC(=O)c2cnc(Cl)c(Cl)c2)cc1` it is 2.2% (inactive); for `COc1ccc(F)c(-c2nc(CN3CCC(c4ccccc4)CC3)c(C)o2)c1` it is 93.5% (active). The figure for `CC1CN(CCOc2ccccc2[N+](=O)[O-])CC(C)O1` (stereo not given) is 1.8% (inactive). As to `COc1cc([N+](=O)[O-])ccc1NC(=O)COC(=O)CCOc1ccc(C)cc1`, the inhibition is -25.8% (inactive).

On to `COc1ccc(NS(=O)(=O)c2cc(NC(=O)COc3ccccc3F)ccc2OC)cc1`, for which the inhibition is -11% (inactive). The figure for `O=C(NC1CCN(Cc2ccccc2)CC1)c1c(F)cccc1F` is 24.1% (inactive); for `O=C(Nc1ncccc1O)c1ccc(S(=O)(=O)N2CCCC2)cc1` it is -6.12% (inactive).

On to `C[C@H](NC(=O)c1ccccc1)C(=O)OCC(=O)c1c[nH]c2ccccc12`, for which the inhibition was -14% (inactive). The figure for `Cc1ccc(S(=O)(=O)N(C)C)cc1NC(=O)CN1c2cccc3cccc(c23)S1(=O)=O` is 37% (active); for `Cc1[nH]c2ccccc2c1C(=O)CN1CC(C)CC(C)C1` (stereo not given) it is 14.4% (inactive); for `CCOC(=O)c1cn(CC(=O)Nc2ccc(C(C)C)cc2)nn1` it is -8.92% (inactive). As for `O=C(CCCCCn1c(=O)[nH]c2ccccc2c1=O)NCCc1c[nH]c2ccccc12`, the inhibition is 39.1% (active).

Turning to `COc1cc(C(=O)N2CCN(C/C=C/c3ccccc3)CC2)cc(OC)c1C`, the inhibition was 0.0553% (inactive). Turning to `CCC(=O)c1cc(F)ccc1OCC(=O)Nc1ccc2c(c1)OCCO2`, the inhibition was -15.9% (inactive).

`O=C(NC1CCN(Cc2ccccc2)CC1)c1ccc(Oc2cc(Cl)cc(Cl)c2)o1`: the inhibition was 26.7% (inactive). `Cc1nn(Cc2ccccc2)c(C)c1C(=O)NCCCN1CCCC1=O`: the inhibition was 0.482% (inactive). The figure for `CCS(=O)(=O)N1CCC(C(=O)N2CCN(c3ccccc3)CC2)CC1` is -2.98% (inactive); for `COc1ccccc1C(=O)NC(CCSC)C(=O)N1CCN(C/C=C/c2ccccc2)CC1` (stereo not given) it is 3.22% (inactive); for `CCN(CC)c1ccc(NC(=O)CN2CCN(c3ccccn3)CC2)cc1` it is 5.78% (inactive). The figure for `Cc1ccc(S(=O)(=O)N(C)CC(=O)OCC(=O)N2CC(=O)Nc3ccccc32)cc1` is 36.8% (active); for `O=C(Nc1ccc(F)cc1)N1CCN(c2ccc(F)cc2)CC1` it is -1.72% (inactive); for `O=C(COC(=O)C1CC2CCCC(C1)C2=O)NC(=O)c1ccccc1` (stereo not given) it is -17.3% (inactive).

The record behind these values is PubChem BioAssay AID485344 (National Center for Advancing Translational Sciences (NCATS), 2010).
